{"source": "PubChem BioAssay (EPA / NIEHS)", "note": "Where “and” joins values, the source holds several entries; their conditions need not be identical. Equal entries are not always repeated. Inconclusive results are not listed. Calls of active or inactive are those of the source. How the source made its calls, unless noted: active means hit-call score of the fitted dose curve at least 0.9, where 1 is the maximum; inactive means score below 0.9.", "data": [{"read-out": "CD69, CD69 (gene 969)", "test": "BSK_LPS_CD69: BioMAP Diversity Plus: LPS Assay for CD69 Biomarker Activity (AID 2284303)", "conditions": "primary human HUVEC with PBMC", "in_short": "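CD69 surface levels were read by ELISA after 24 h chemical treatment of an LPS-stimulated HUVEC plus PBMC co-culture; positive-direction fit against DMSO vehicle.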", "values": [{"smiles": "O=C(O)C(F)(F)C(F)(F)C(F)(F)C(F)(F)C(F)(F)C(F)(F)C(F)(F)C(F)(F)F", "AC50": "41.8 µM (active) and 30 µM (active)"}, {"smiles": "O=C(O)C(F)(F)C(F)(F)C(F)(F)C(F)(F)C(F)(F)F", "outcome": "inactive"}, {"smiles": "O=S(=O)(O)C(F)(F)C(F)(F)C(F)(F)C(F)(F)C(F)(F)C(F)(F)F", "outcome": "inactive"}, {"smiles": "O=S(=O)(O)C(F)(F)C(F)(F)C(F)(F)C(F)(F)F", "outcome": "inactive"}, {"smiles": "O=C(O)C(F)(F)C(F)(F)C(F)(F)C(F)(F)C(F)(F)C(F)(F)C(F)(F)C(F)(F)C(F)(F)F", "AC50": "49.1 µM (active) and 45.4 µM (active)"}, {"smiles": "NS(=O)(=O)C(F)(F)C(F)(F)C(F)(F)C(F)(F)C(F)(F)C(F)(F)C(F)(F)C(F)(F)F", "AC50": "38.4 µM (active) and 24.5 µM (active)"}, {"smiles": "COc1ccc(O)c(C(C)(C)C)c1", "outcome": "inactive"}]}, {"test_system": "not listed separately", "test": "IUF_NPC5_oligodendrocyte_differentiation_120hr: Leibniz Research Institute for Environmental Medicine (IUF) 120-hour Oligodendrocyte Differentiation Assay (NPC5) (AID 2284304; active means hit-call score of the fitted dose curve at least 0.9, where 1 is the maximum;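 further: share of O4-positive cells among Hoechst nuclei found by CNN image analysis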)", "conditions": "not given", "in_short": "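hNPC spheres, fetal cortex GW 16-19; PDL/laminin, DMEM:F12 3:1 + 1% N2, 37C/5% CO2; 7 concentrations + solvent control, 5 d exposure, half-change day 3. Readout: %O4+ of Hoechst+ nuclei in migration area, CNN classification; DMSO baseline.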", "values": [{"smiles": "CO/C=C(/C(=O)OC)c1ccccc1COc1cccc(C(F)(F)F)n1", "AC50": "1.51 µM (active)"}, {"smiles": "O=S(=O)(O)C(F)(F)C(F)(F)C(F)(F)C(F)(F)C(F)(F)C(F)(F)F", "outcome": "inactive"}, {"smiles": "O=S(=O)(O)C(F)(F)C(F)(F)C(F)(F)C(F)(F)F", "outcome": "inactive"}, {"smiles": "C=CC(N)=O", "outcome": "inactive"}]}, {"test_system": "not listed separately", "test": "IUF_NPC4_neurite_area_120hr: Leibniz Research Institute for Environmental Medicine (IUF) 120-hour Neuronal Morphology Assay for Neurite Area (NPC4) (AID 2284305; active means hit-call score of the fitted dose curve at least 0.9, where 1 is the maximum)", "conditions": "not given", "in_short": "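Endpoint at 120 h: automated imaging of TUBB3/Hoechst-stained differentiating human neural progenitor spheres, neurite area per neuron from skeletonization. DMSO solvent control, not above 0.1%, set the baseline; medium was half-replaced on day 3.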", "values": [{"smiles": "CO/C=C(/C(=O)OC)c1ccccc1COc1cccc(C(F)(F)F)n1", "outcome": "inactive"}, {"smiles": "O=S(=O)(O)C(F)(F)C(F)(F)C(F)(F)C(F)(F)C(F)(F)C(F)(F)F", "outcome": "inactive"}, {"smiles": "O=S(=O)(O)C(F)(F)C(F)(F)C(F)(F)C(F)(F)F", "outcome": "inactive"}, {"smiles": "C=CC(N)=O", "outcome": "inactive"}, {"smiles": "CCOP(=S)(OCC)SCSC(C)(C)C", "outcome": "inactive"}]}, {"test_system": "not listed separately", "test": "IUF_NPC2-5_cytotoxicity_72hr: Cytotoxicity Assessment at 72 hours in the Leibniz Research Institute for Environmental Medicine (IUF) Neural Progenitor Cell Migration and Differentiation Assay for Cytotoxicity (NPC2-5) (AID 2284306; active means hit-call score of the fitted dose curve at least 0.9, where 1 is the maximum;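 further: LDH release into supernatant measured by resorufin fluorescence marking membrane damage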)", "conditions": "not given", "in_short": "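Primary human neural progenitor spheres migrate and differentiate on laminin. Compound is present from the start of differentiation, with DMSO kept at or below 0.1%. At 72 h, supernatant LDH is quantified fluorometrically, with values fitted in the positive direction.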", "values": [{"smiles": "CO/C=C(/C(=O)OC)c1ccccc1COc1cccc(C(F)(F)F)n1", "outcome": "inactive"}, {"smiles": "O=S(=O)(O)C(F)(F)C(F)(F)C(F)(F)C(F)(F)C(F)(F)C(F)(F)F", "outcome": "inactive"}, {"smiles": "O=S(=O)(O)C(F)(F)C(F)(F)C(F)(F)C(F)(F)F", "outcome": "inactive"}, {"smiles": "C=CC(N)=O", "outcome": "inactive"}, {"smiles": "CCOP(=S)(OCC)SCSC(C)(C)C", "outcome": "inactive"}]}, {"test_system": "not listed separately", "test": "IUF_NPC2-5_cytotoxicity_120hr: Cytotoxicity Assessment at 120 hours in the Leibniz Research Institute for Environmental Medicine (IUF) Neural Progenitor Cell Migration and Differentiation Assay (NPC2-5) (AID 2284307; active means hit-call score of the fitted dose curve at least 0.9, where 1 is the maximum)", "conditions": "not given", "in_short": "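hNPC spheres on PDL/laminin, N2 medium, 37C; 7 concs + solvent control, DMSO ≤0.1%; 5-day exposure, half medium changed day 3. LDH in supernatant at 120 h, resazurin→resorufin fluorescence, gain-of-signal.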", "values": [{"smiles": "CO/C=C(/C(=O)OC)c1ccccc1COc1cccc(C(F)(F)F)n1", "outcome": "inactive"}, {"smiles": "O=S(=O)(O)C(F)(F)C(F)(F)C(F)(F)C(F)(F)C(F)(F)C(F)(F)F", "outcome": "inactive"}, {"smiles": "O=S(=O)(O)C(F)(F)C(F)(F)C(F)(F)C(F)(F)F", "outcome": "inactive"}, {"smiles": "C=CC(N)=O", "outcome": "inactive"}, {"smiles": "CCOP(=S)(OCC)SCSC(C)(C)C", "outcome": "inactive"}]}, {"test_system": "not listed separately", "test": "IUF_NPC2-5_cell_number_120hr: Cell Number Assessment at 120 hours in the Leibniz Research Institute for Environmental Medicine (IUF) Neural Progenitor Cell Migration and Differentiation Assay (NPC2-5) (AID 2284308);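 further: count of Hoechst-stained nuclei in migration zone around plated human neural progenitor spheres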", "conditions": "not given", "in_short": "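Hoechst-stained nuclei within the migration area were counted by automated high content imaging after 120 h. Single hNPC spheres differentiated on poly-D-lysine/laminin in DMEM/F12 (3:1) with 1% N2, compound present throughout, DMSO ≤0.1%.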", "values": [{"smiles": "CO/C=C(/C(=O)OC)c1ccccc1COc1cccc(C(F)(F)F)n1", "AC50": "9.92 µM (active)"}, {"smiles": "O=S(=O)(O)C(F)(F)C(F)(F)C(F)(F)C(F)(F)C(F)(F)C(F)(F)F", "outcome": "inactive"}, {"smiles": "O=S(=O)(O)C(F)(F)C(F)(F)C(F)(F)C(F)(F)F", "outcome": "inactive"}, {"smiles": "C=CC(N)=O", "outcome": "inactive"}, {"smiles": "CCOP(=S)(OCC)SCSC(C)(C)C", "outcome": "inactive"}]}, {"test_system": "not listed separately", "test": "IUF_NPC2-5_viability_120hr: Viability Assessment at 120 hours in the Leibniz Research Institute for Environmental Medicine (IUF) Neural Progenitor Cell Migration and Differentiation Assay (NPC2-5) (AID 2284312)", "conditions": "not given", "in_short": "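Human fetal (GW 16-19) neural progenitor spheres of 0.3 mm were plated on poly-D-lysine/laminin in N2 differentiation medium and exposed from day 0 for 120 h, with half-medium refresh at day 3. Viability was read as alamar blue resazurin-to-resorufin fluorescence against DMSO.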", "values": [{"smiles": "CO/C=C(/C(=O)OC)c1ccccc1COc1cccc(C(F)(F)F)n1", "AC50": "6.8 µM (active)"}, {"smiles": "O=S(=O)(O)C(F)(F)C(F)(F)C(F)(F)C(F)(F)C(F)(F)C(F)(F)F", "outcome": "inactive"}, {"smiles": "O=S(=O)(O)C(F)(F)C(F)(F)C(F)(F)C(F)(F)F", "outcome": "inactive"}, {"smiles": "C=CC(N)=O", "outcome": "inactive"}, {"smiles": "CCOP(=S)(OCC)SCSC(C)(C)C", "outcome": "inactive"}]}, {"test_system": "IYD (gene 389434)", "test": "CCTE_GLTED_hIYD: CCTE's human Iodotyrosine Deiodinase (xIYD) Inhibition Assay, Great Lakes Toxicology and Ecology Division (GLTED) Lab (AID 2284317; active means hit-call score of the fitted dose curve at least 0.9, where 1 is the maximum;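 further: cell-free human IYD enzyme made in baculovirus insect cells; iodide freed from monoiodotyrosine measured by cerium arsenite color change at 420 nm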)", "conditions": "not given", "in_short": "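Deiodination of MIT by insect-cell-produced human IYD is measured after a 3 h incubation with test chemical. Free iodide passes through a Dowex column and accelerates Sandell-Kolthoff Ce4+ reduction, read at 420 nm; run in triplicate.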", "values": [{"smiles": "CCCCCCCCCC[N+](C)(C)CCCCCCCCCC", "AC50": "63.9 µM (active)"}, {"smiles": "O=C(O)C(F)(F)C(F)(F)C(F)(F)C(F)(F)C(F)(F)C(F)(F)C(F)(F)C(F)(F)F", "AC50": "91.2 µM (active)"}, {"smiles": "O=C(O)C(F)(F)C(F)(F)C(F)(F)C(F)(F)C(F)(F)C(F)(F)C(F)(F)C(F)(F)C(F)(F)F", "AC50": "95.5 µM (active) and 50.9 µM (active)"}, {"smiles": "NS(=O)(=O)C(F)(F)C(F)(F)C(F)(F)C(F)(F)C(F)(F)C(F)(F)C(F)(F)C(F)(F)F", "AC50": "46.1 µM (active)"}, {"smiles": "CC#Cc1cc(C)nc(Nc2ccccc2)n1", "outcome": "inactive"}, {"smiles": "CCCCCCCCCc1ccc(O)cc1", "AC50": "24.1 µM (active)"}]}, {"test_system": "not listed separately", "test": "CCTE_Mundy_HCI_iCellGluta_NOG_NeuriteLength: CCTE's Neurite Outgrowth Assay in iCellGluta cells for Neurite Length, Mundy Lab (AID 2284318; active means hit-call score of the fitted dose curve at least 0.9, where 1 is the maximum)", "conditions": "not given", "in_short": "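Automated high-content imaging of betaIII-tubulin (Alexa Fluor-488) and Hoechst-stained cells gave neurite length, normalized to the DMSO baseline.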", "values": [{"smiles": "CO/C=C(/C(=O)OC)c1ccccc1COc1cccc(C(F)(F)F)n1", "AC50": "5.9 µM (active)"}, {"smiles": "O=S(=O)(O)C(F)(F)C(F)(F)C(F)(F)C(F)(F)C(F)(F)C(F)(F)F", "outcome": "inactive"}, {"smiles": "O=S(=O)(O)C(F)(F)C(F)(F)C(F)(F)C(F)(F)F", "outcome": "inactive"}, {"smiles": "NS(=O)(=O)C(F)(F)C(F)(F)C(F)(F)C(F)(F)C(F)(F)C(F)(F)C(F)(F)C(F)(F)F", "outcome": "inactive"}, {"smiles": "CCOP(=S)(OCC)SCSC(C)(C)C", "outcome": "inactive"}, {"smiles": "COc1ccc(O)c(C(C)(C)C)c1", "outcome": "inactive"}]}, {"test_system": "not listed separately", "test": "CCTE_Deisenroth_5AR_NBTE_donor: CCTE's 5alpha-reductase NanoBRET Target Engagement Assay […], Deisenroth Lab (AID 2284319)", "conditions": "actives raise or lower the signal", "in_short": "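HEK293T cells transiently expressing SRD5A2-NanoLuc, exposed 5 h to chemicals (8 points, 10 nM - 29.9 uM), with testosterone tracer for the final 2 h. Donor luminescence at 460 nm read after Nano-Glo substrate plus extracellular NanoLuc inhibitor; bidirectional fit versus DMSO.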", "values": [{"smiles": "CC(C)(c1ccccc1)c1ccc(O)cc1", "outcome": "inactive"}, {"smiles": "CCCCCCCCCC[N+](C)(C)CCCCCCCCCC", "AC50": "5.89 µM (active)"}, {"smiles": "Clc1ccc(C(c2ccccc2Cl)C(Cl)(Cl)Cl)cc1", "note": "(stereo not given)", "outcome": "inactive"}, {"smiles": "Cc1cc(-c2ccc(N)c(C)c2)ccc1N", "outcome": "inactive"}, {"smiles": "CCC(C)c1cc([N+](=O)[O-])cc([N+](=O)[O-])c1O", "note": "(stereo not given)", "AC50": "29.4 µM (active)"}, {"smiles": "ClC(Cl)=C(c1ccc(Cl)cc1)c1ccc(Cl)cc1", "outcome": "inactive"}]}, {"test_system": "TTR (gene 7276)", "test": "CCTE_GLTED_hTTR_0.5uM: CCTE's human Transthyretin (hTTR) Inhibition Assay, with 0.5uM TTR, Great Lakes Toxicology and Ecology Division (GLTED) Lab (AID 2284320)", "conditions": "not given", "in_short": "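Probe (ANSA) displacement from 0.5 uM human transthyretin was followed by fluorescence (ex 380, em 475) after a 2 h incubation with chemical. Activity was scored as signal loss and fitted positively relative to DMSO.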", "values": [{"smiles": "O=C(O)C(F)(F)C(F)(F)C(F)(F)C(F)(F)C(F)(F)C(F)(F)C(F)(F)C(F)(F)F", "AC50": "435 nM (active)"}, {"smiles": "O=C(O)C(F)(F)C(F)(F)C(F)(F)C(F)(F)C(F)(F)F", "AC50": "1460 nM (active)"}, {"smiles": "O=S(=O)(O)C(F)(F)C(F)(F)C(F)(F)C(F)(F)C(F)(F)C(F)(F)F", "AC50": "455 nM (active) and 190 nM (active)"}, {"smiles": "O=S(=O)(O)C(F)(F)C(F)(F)C(F)(F)C(F)(F)F", "AC50": "788 nM (active)"}, {"smiles": "O=C(O)C(F)(F)C(F)(F)C(F)(F)C(F)(F)C(F)(F)C(F)(F)C(F)(F)C(F)(F)C(F)(F)F", "AC50": "721 nM (active)"}, {"smiles": "NS(=O)(=O)C(F)(F)C(F)(F)C(F)(F)C(F)(F)C(F)(F)C(F)(F)C(F)(F)C(F)(F)F", "AC50": "807 nM (active)"}]}]}
